The source holds several records for some structures; these can differ, active in one and inactive in another. Active and inactive are the calls of the source. The calls were made as follows: active = hit-call score of the fitted dose curve at least 0.9, where 1 is the maximum; inactive = score below 0.9.

A short description of the assay: ATG_M_32_CIS: Attagene CIS-FACTORIAL HepG2 Assay for M32 Transcription Factor (Internal Marker) (AID 2282949).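 Also: background control marker of the multiplexed CIS panel rather than a real target.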 As to conditions: HepG2 Attagene cis-factorial M32 reporter, mRNA; actives raise or lower the signal. The procedure:
ATG_CIS is a cell-based, multiplexed-readout assay that uses HepG2, a human liver cell line, with measurements taken at 24 hours after chemical dosing in a 24-well plate.ATG_M_32_CIS is one of 52 assay component(s) measured or calculated from the ATG_CIS assay. It is designed to make measurements of mRNA induction, a form of inducible reporter, as detected with fluorescence intensity signals by Reverse transcription polymerase chain reaction (RT-PCR) and Capillary electrophoresis technology.Data from the assay component ATG_M_32_CIS was analyzed into 1 assay endpoint. This assay endpoint, ATG_M_32_CIS, was analyzed with bidirectional fitting relative to DMSO as the negative control and baseline of activity. Using a type of inducible reporter, measures of mRNA for gain or loss-of-signal activity can be used to understand the background control at the transcription factor-level as they relate to the gene . Furthermore, this assay endpoint can be referred to as a secondary readout, because this assay has produced multiple assay endpoints where this one serves a background control function. To generalize the intended target to other relatable targets, this assay endpoint is annotated to the background measurement intended target family, where the subfamily is internal marker.
Human liver HepG2 cells are transiently transfected with multiple reporter transcription units (MRTUs) in 6-well plates using FuGene 6 reagent (Roche; 3 ml FuGene/1 mg DNA). The MRTU constructs are regulated by a cis-regulating element (promoter). […] A major difference between the CIS and TRANS system is that in CIS activities of endogenous TFs are measured, whereas the TRANS assay evaluates changes in activities of exogenous, chimeric NR-Gal4 proteins. […] At the end of 24 hour incubation, total RNA was isolated using TriZol reagent (Invitrogen). The isolated RNA is then reverse-transcribed using oligo(dT) primer and Mo-MLV reverse transcriptase (Invitrogen) with DNAse I (Ambion) treatment for 30 min. The one-tenth of the produced cDNA was amplified by PCR using Taq DNA polymerase (Invitrogen) and two reporter sequence-specific primers. The PCR products were fluorescently labeled by primer extension with 6-arboxyfluorescein (6-FAM) 5'-labeled reporter sequence-specific primer (2 min at 95 C, 20 s at 68 C and 10 min at 72 C) and these products were digested with 5U of HpaI (New England Biolabs) for 2h at 37 C. The fragments were purified using Qiaquick PCR columns (Qiagen), analyzed on an ABI 3130xL genetic analyzer (Applied Biosystems) with peak positions identified by using a set of X-rhodamine (ROX)-labeled MapMarker1000 molecular weight standards (BioVentures). The raw capillary electrophoresis data was processed using Attagraph software (Attagene).
For `CC(C)(C)C(O)/C(=C\c1ccc(Cl)cc1Cl)n1cncn1` (stereo not given), the call was inactive. `COc1cc(OC)nc(NC(=O)NS(=O)(=O)c2cc(NC=O)ccc2C(=O)N(C)C)n1`: the result was inactive. On to `N#CN`, for which the outcome was inactive. As for `CCS(=O)(=O)c1cccnc1S(=O)(=O)NC(=O)Nc1nc(OC)cc(OC)n1`, the compound was classed as inactive. Same read-out and setting: to `COc1nn(CSP(=S)(OC)OC)c(=O)s1` belongs “inactive”. What is called AC50 is the concentration giving half of the maximal activity seen. For the compound `O=S(=O)(O)C(F)(F)C(F)(F)C(F)(F)C(F)(F)C(F)(F)C(F)(F)C(F)(F)C(F)(F)F`, the AC50 was 53.6 µM (active) and the call was inactive. Take `CCN(CC)C(=O)SCc1ccc(Cl)cc1`: the compound was called inactive. Take `COC(=O)c1ccccc1CS(=O)(=O)NC(=O)Nc1nc(OC)cc(OC)n1`: the compound was classed as inactive. Consider `CCCN(CCC)c1c([N+](=O)[O-])cc(C(F)(F)F)cc1[N+](=O)[O-]`, for which the compound was called inactive. On the same count and under the same terms, the value for `CC(C)OC(=O)Nc1cccc(Cl)c1` was “inactive”; that for `O=[N+]([O-])c1c(Cl)c(Cl)c(Cl)c(Cl)c1Cl` was “inactive”. `CC(C)N(C(=O)COc1nnc(C(F)(F)F)s1)c1ccc(F)cc1`: the result was inactive. On the same count and under the same terms, the value for `CCOC1Oc2ccc(OS(C)(=O)=O)cc2C1(C)C` (stereo not given) was “inactive”; that for `CCC(C)(NC(=O)c1cc(Cl)c(C)c(Cl)c1)C(=O)CCl` (stereo not given) was “inactive”; that for `COC(=O)c1ccccc1S(=O)(=O)NC(=O)N(C)c1nc(C)nc(OC)n1` was “inactive”.

`CC[C@H](C)[C@H]1O[C@]2(C=C[C@@H]1C)C[C@@H]1C[C@@H](C/C=C(\C)[C@@H](O[C@H]3C[C@H](OC)[C@@H](O[C@H]4C[C@H](OC)[C@@H](O)[C@H](C)O4)[C@H](C)O3)[C@@H](C)/C=C/C=C3\CO[C@@H]4[C@H](O)C(C)=C[C@@H](C(=O)O1)[C@]34O)O2` (tested in a mixture with another compound): the compound was called inactive.

For `N#Cc1c(Cl)c(Cl)c(Cl)c(C#N)c1Cl`, the compound was classed as inactive. As for `O=C1c2ccccc2C(=O)N1SC(Cl)(Cl)Cl`, the result was inactive. In the case of `COP(=S)(OC)Oc1ccc([N+](=O)[O-])cc1`, the result was inactive.

In the case of `CCC(C)(C)C(=O)OC1=C(c2ccc(Cl)cc2Cl)C(=O)OC12CCCCC2`, the compound was classed as inactive. On the same count and under the same terms, to `O=C(O)C(F)(F)C(F)(F)C(F)(F)C(F)(F)C(F)(F)C(F)(F)C(F)(F)F` belongs “inactive”; to `CCOc1nc(NC)nc(NC(=O)NS(=O)(=O)c2ccccc2C(=O)OC)n1`, “inactive”; to `[2H]C1([2H])[n+]2ccccc2-c2cccc[n+]2C1([2H])[2H]`, “inactive”. On the same count and under the same terms, to `O=C(NC(=O)c1c(F)cccc1F)Nc1ccc(OC(F)(F)C(F)OC(F)(F)F)c(Cl)c1` (stereo not given) belongs “inactive”; to `CCc1ccc(C(=O)NN(C(=O)c2cc(C)cc(C)c2)C(C)(C)C)cc1`, “inactive”; to `O=S1OCC2C(CO1)C1(Cl)C(Cl)=C(Cl)C2(Cl)C1(Cl)Cl` (stereo not given), “inactive”. On the same count and under the same terms, to `Oc1cc(Cl)ccc1Oc1ccc(Cl)cc1Cl` belongs “inactive”; to `O=C(O)COc1ccc(Cl)cc1Cl`, “inactive”. On to `Oc1ccc(Cl)cc1Cc1ccccc1`, for which the compound was called inactive. On to `COC(=O)c1ccccc1S(=O)(=O)NC(=O)Nc1nc(C)nc(OC)n1`, for which the compound was called inactive. The same measure, in the same setting: to `Clc1ccccc1-c1nnc(-c2ccccc2Cl)nn1` belongs “inactive”. On to `O=[N+]([O-])/N=C1\NCCN1Cc1ccc(Cl)nc1`, for which the compound was called inactive. As for `CCC(C)Nc1c([N+](=O)[O-])cc(C(C)(C)C)cc1[N+](=O)[O-]` (stereo not given), the compound was called inactive. The same measure, in the same setting: the value for `COP(=O)(OC)OC=C(Cl)Cl` was “inactive”.

As for `CC1(C)C(C=C(Cl)Cl)C1C(=O)OC(C#N)c1ccc(F)c(Oc2ccccc2)c1` (stereo not given), the compound was called inactive. On the same count and under the same terms, to `O=C(Nc1ccccc1)Nc1cnns1` belongs “inactive”; to `CNC(=O)Oc1cccc(N=CN(C)C)c1`, “inactive”. On to `ClC1C(Cl)C(Cl)C(Cl)C(Cl)C1Cl` (stereo not given), for which the outcome was inactive. Take `CC1(c2ccc(Oc3ccccc3)cc2)OC(=O)N(Nc2ccccc2)C1=O` (stereo not given): the result was inactive.

The record behind these values is PubChem BioAssay (EPA / NIEHS).
